The Inhibition is the change of the read-out against control, counted positive when it falls.

One test has as its system Staphylococcus aureus. To be noted: Concentration 32 ug.mL-1;; ASSAY_TEST Inhibition of Bacterial Growth; detection method Absorption (OD600); MEDIA CAMHB; plate type 384well; NBS; CORNING #3640; time 18 hr.
A further test concerns Escherichia coli. The note with it: Concentration 32 ug.mL-1;; ASSAY_TEST Inhibition of Bacterial Growth; detection method Absorption (OD600); MEDIA CAMHB; plate type 384well; NBS; CORNING #3640; time 18 hr.

The structures appear in SMILES notation. Results with a measured potency or affinity are listed apart.

On to `O=C(Cn1nc2c(SC3CCCCC3)nccn2c1=O)NCc1ccc(F)cc1`, for which the Inhibition in the test on Staphylococcus aureus is reported as 3.45%; with Escherichia coli it was -3.55%.
For `N#Cc1ccc(NC(=O)CSc2nnc3c4cc(-c5ccc(F)cc5)nn4ccn23)cc1` the same measures were 5.96% and -4.2%.
The matching figures for `CCOc1ccc(NC(=O)Cn2nc3ccc(-c4ccc(C)c(C)c4)nn3c2=O)cc1`: 3.86% and -6.73%.
For `CCc1ccc(NC(=O)Cn2nc3c(Oc4cccc(OC)c4)nccn3c2=O)cc1`, the Inhibition is on record as 5.31% with Staphylococcus aureus and -1.12% with Escherichia coli.
As for `O=C(Cn1nc2c(N3CCN(c4ccccc4)CC3)nccn2c1=O)Nc1ccc2c(c1)OCO2`, the Inhibition in the test on Staphylococcus aureus is 13.69%; with Escherichia coli it was 0.21%.
For `CCOc1ccccc1CNC(=O)CCc1nnc2ccc(-c3ccc(C)cc3)nn12` the same measures were 9.96% and -0.64%.
Consider `Cc1ccc(NC(=O)Cn2nc3c(Oc4ccccc4Cl)nccn3c2=O)cc1F`, for which the Inhibition is on record as 7.48% in the test on Staphylococcus aureus and -2.62% in the test on Escherichia coli.
Consider `COc1cccc(-n2ccn3c(SCC(=O)Nc4ccc(Cl)cc4)nnc3c2=O)c1`, for which the Inhibition with Staphylococcus aureus is 16.43%; in the test with Escherichia coli, -13.45%.
On to `Cc1cccc(Cn2nc3n(CCc4ccccc4)c(=O)c4sccc4n3c2=O)c1`, for which the Inhibition in the test with Staphylococcus aureus is reported as -3.57%; in the test with Escherichia coli, -0.08%.
For `Cc1cc(C)c(NC(=O)Cn2nc3ccc(Sc4cccc(F)c4)nn3c2=O)c(C)c1` the same measures were 3.74% and -5.92%.
For `CC(C)(C)OC(=O)N1CCC(NC(=O)CCc2nnc3ccc(-c4ccccc4)nn23)CC1` the same measures were 1.31% and -5.19%.
The matching figures for `COc1cccc(CN(c2ccccc2)S(=O)(=O)c2ccc3nncn3c2)c1`: 6.2% and -8.56%.
Turning to `CCc1ccc(N(Cc2ccccc2)S(=O)(=O)c2cccn3c(C)nnc23)cc1`, the Inhibition with Staphylococcus aureus is 11.03%; in the test with Escherichia coli it was -3.19%.
For `CC(C)c1nnc2c(=O)n(CC(=O)Nc3ccc(Cl)cc3)c3ccccc3n12` the same measures were 11.52% and 1.04%.
The matching figures for `Cc1ccc(Oc2nccn3c(=O)n(CC(=O)Nc4ccccc4F)nc23)cc1`: 4.19% and -1.2%.
The matching figures for `O=C(Cn1nc2nc(Nc3ccc(F)cc3)ccn2c1=O)NCc1ccc(F)cc1Cl`: 7.6% and -1.86%.
`COc1cccc(Oc2nccn3c(=O)n(CC(=O)Nc4ccc(OC)c(OC)c4)nc23)c1`: the Inhibition is 15.47% with Staphylococcus aureus and -2.07% in the test with Escherichia coli.
`CCc1nnc2ccc(S(=O)(=O)N(Cc3ccc(F)cc3)c3ccc(OC)cc3)cn12`: the Inhibition was 6.39% in the test on Staphylococcus aureus and -3.2% in the test on Escherichia coli.
Consider `CCOc1ccccc1NC(=O)Cn1nc2c3cc(-c4ccc(OC)cc4)nn3ccn2c1=O`, for which the figures for the Inhibition in the test on Staphylococcus aureus and with Escherichia coli were 2.23% and 5.35%, respectively.
As for `Cc1cc2nn(CC(=O)N3CCCc4ccccc43)c(=O)n2c(Nc2ccc(F)cc2)n1`, the values for the Inhibition in the test on Staphylococcus aureus and in the test with Escherichia coli were 6.5% and -0.15%, respectively.
For `CC1CC(C)CN(c2nccn3c(=O)n(CC(=O)Nc4cccc(C(F)(F)F)c4)nc23)C1` (stereo not given) the same measures were 16.31% and 0.9%.
The matching figures for `CCc1ccccc1NC(=O)Cn1nc2c(Sc3ccccc3CC)nccn2c1=O`: 13.37% and -2.13%.
The matching figures for `Cc1cccc(CN(c2ccc(Cl)cc2)S(=O)(=O)c2cccn3c(C)nnc23)c1`: 13.75% and 2.16%.
Consider `O=C(Cn1nc2c3sc(N4CCCC4)nc3ncn2c1=O)Nc1ccc(F)c(Cl)c1`, for which the Inhibition turned out to be 15.3% with Staphylococcus aureus and 1.03% in the test with Escherichia coli.
The matching figures for `Cc1cc(C)cc(N(Cc2ccccc2)S(=O)(=O)c2cccn3cnnc23)c1`: -25.73% and -13.66%.
